Experimental findings from PubChem BioAssay (EPA / NIEHS) are described below.

SMILES strings stand for the structures. Where “and” joins values, the source holds several entries; their conditions need not be identical. Equal values may be shown once. Some structures have more than one record in an assay (separate samples or runs), and their calls can disagree. Calls of active or inactive are those of the source. Rule for the calls: active = hit-call score of the fitted dose curve at least 0.9, where 1 is the maximum; inactive = score below 0.9.

Read-out in assay [1]: TIMP metallopeptidase inhibitor 2 (TIMP2), TIMP2 (gene 7077)
The assay is described as follows: BSK_KF3CT_TIMP2: BioMAP Diversity Plus: KF3CT Assay for TIMP metallopeptidase inhibitor 2 (TIMP2) Biomarker Activity (AID 2283071). To be noted: primary human keratinocytes with fibroblasts; actives raise or lower the signal. The essentials:
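Chemicals were dosed onto human skin primary co-cultures of keratinocytes and foreskin fibroblasts, and TIMP-2 was measured by ELISA after 24 hours. Activity in either direction was fitted relative to DMSO.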

Read-out in assay [2]: Transforming growth factor beta 1 (TGFb1), TGFB1 (gene 7040)
The assay is described as follows: BSK_KF3CT_TGFb1: BioMAP Diversity Plus: KF3CT Assay for Transforming growth factor beta 1 (TGFb1) Biomarker Activity (AID 2283072). To be noted: primary human keratinocytes with fibroblasts; actives raise or lower the signal. The essentials:
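KF3CT co-culture (keratinocytes + fibroblasts), 24 h exposure → TGF-b1 ELISA → bidirectional fit, DMSO = baseline. Parallel SRB total-protein staining (0.1% SRB, 10% TCA fixation, 560 nm) for cytotoxicity.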

Read-out in assay [3]: C-C motif chemokine 2 (Homo sapiens) (UniProt P13500)
Description: BSK_KF3CT_MCP1: BioMAP Diversity Plus: KF3CT Assay for Monocyte Chemoattractant Protein 1 (MCP1/CCL2) Biomarker Activity (AID 2283073). To be noted: primary human keratinocytes with fibroblasts; actives raise or lower the signal. In a few lines: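 ELISA readout of MCP-1 after 24 h chemical dosing of a human skin primary co-culture of keratinocytes and foreskin fibroblasts. Activity was fitted in both directions against DMSO.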

Read-out in assay [4]: Matrix Metallopeptidase 9 (MMP9), MMP9 (gene 4318)
The assay is described as follows: BSK_KF3CT_MMP9: BioMAP Diversity Plus: KF3CT Assay for Matrix Metallopeptidase 9 (MMP9) Biomarker Activity (AID 2283074).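 For AC50: MMP9 protein level quantified by ELISA in the co-culture.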 Conditions: primary human keratinocytes with fibroblasts; actives raise or lower the signal. The essentials: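 ELISA read-out of MMP-9 at 24 h post-dosing in a co-culture of human skin keratinocytes and foreskin fibroblasts. Gain or loss of signal was fitted in both directions against DMSO.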

Read-out in assay [5]: urokinase plasminogen activator (uPA), PLAU (gene 5328)
Description: BSK_KF3CT_uPA: BioMAP Diversity Plus: KF3CT Assay for urokinase plasminogen activator (uPA) Biomarker Activity (AID 2283075). To be noted: primary human keratinocytes with fibroblasts; actives raise or lower the signal. In a few lines:
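Skin co-culture (keratinocytes + foreskin fibroblasts), human primary; 24 h post-dose; uPA by ELISA; gain/loss fit vs DMSO baseline.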

Read-out in assay [6]: CD40, CD40 (gene 958)
Description: BSK_LPS_CD40: BioMAP Diversity Plus: LPS Assay for CD40 Biomarker Activity (AID 2283076). Conditions: primary human HUVEC with PBMC; actives raise or lower the signal. The essentials: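 Cells were dosed, incubated 24 h, then assayed for CD40 by ELISA. Gain or loss of signal was analysed relative to DMSO controls. The culture paired human umbilical vein endothelium with peripheral blood mononuclear cells.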

Read-out in assay [7]: E-selectin (Homo sapiens) (UniProt P16581)
The assay is described as follows: BSK_LPS_Eselectin: BioMAP Diversity Plus: LPS Assay for Eselectin Biomarker Activity (AID 2283077). To be noted: primary human HUVEC with PBMC; actives raise or lower the signal. In a few lines:
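Primary human vascular co-culture (endothelium plus PBMC) was dosed with chemical, then E-selectin quantified by ELISA at 24 h. Endpoint values derive from bidirectional curve fitting relative to DMSO.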

Read-out in assay [8]: Interleukin-8 (IL8), CXCL8 (gene 3576)
The assay is described as follows: BSK_LPS_IL8: BioMAP Diversity Plus: LPS Assay for Interleukin-8 (IL8) Biomarker Activity (AID 2283078). To be noted: primary human HUVEC with PBMC; actives raise or lower the signal. In a few lines:
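Readout is IL-8 by ELISA, taken 24 h after compounds were added to LPS-stimulated endothelial/PBMC co-cultures. Both increases and decreases relative to DMSO control were scored through bidirectional fitting.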

The nature of assay [9]: BSK_LPS_SRB: Viability Assessment in the BioMAP Diversity Plus: LPS Assay (AID 2283079).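 Note: total protein by sulforhodamine B absorbance as a cytotoxicity measure; measured one day after compound addition.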 Conditions: primary human HUVEC with PBMC. The essentials: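 Readout is SRB absorbance at 560 nm (0.1% stain, TCA-fixed parallel cultures) as a total-protein cytotoxicity measure. Cells: primary human umbilical vein endothelium plus peripheral blood mononuclear cells, 24 h after chemical exposure; DMSO served as baseline.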

Read-out in assay [10]: Interleukin-1 alpha (IL1a), IL1A (gene 3552)
The assay is described as follows: BSK_LPS_IL1a: BioMAP Diversity Plus: LPS Assay for Interleukin-1 alpha (IL1a) Biomarker Activity (AID 2283080). Conditions: primary human HUVEC with PBMC; actives raise or lower the signal. In a few lines:
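ELISA read-out of IL-1 alpha from a human primary vascular co-culture (endothelium plus PBMC) under LPS, sampled 24 hours post-dosing. Activity was fitted in both directions relative to DMSO controls.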

Sequence of E-selectin (Homo sapiens) (P16581 whole entry, looked up): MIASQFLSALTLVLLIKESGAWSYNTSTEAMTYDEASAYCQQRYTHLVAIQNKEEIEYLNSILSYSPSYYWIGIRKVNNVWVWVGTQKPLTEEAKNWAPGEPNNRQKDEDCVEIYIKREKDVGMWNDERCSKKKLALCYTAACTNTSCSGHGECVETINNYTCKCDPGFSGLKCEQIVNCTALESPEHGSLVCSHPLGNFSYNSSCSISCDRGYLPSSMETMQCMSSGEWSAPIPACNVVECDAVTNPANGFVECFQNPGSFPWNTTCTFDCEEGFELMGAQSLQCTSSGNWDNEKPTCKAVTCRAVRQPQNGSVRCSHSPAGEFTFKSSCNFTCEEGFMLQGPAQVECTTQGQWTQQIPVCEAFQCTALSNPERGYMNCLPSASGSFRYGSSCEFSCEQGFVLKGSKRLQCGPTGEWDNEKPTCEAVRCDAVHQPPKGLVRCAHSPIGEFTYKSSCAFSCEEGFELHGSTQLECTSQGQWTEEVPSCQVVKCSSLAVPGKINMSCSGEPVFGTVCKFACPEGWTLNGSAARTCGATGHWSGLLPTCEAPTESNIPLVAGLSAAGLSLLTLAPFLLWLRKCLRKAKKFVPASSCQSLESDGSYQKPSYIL

For the compound `CS(=O)(=O)c1ccc([C@@H](CC2CCCC2)C(=O)Nc2cnccn2)cc1Cl`, the result in assay [1], in assay [2], in [3], in assay [4], in assay [5] and in [6] was inactive. In addition, the result in assay [7], in [8], in assay [9] and in assay [10] was inactive.

`Cc1cccc2c1ccc1ccccc12`: the outcome in assay [1], in assay [2], in [3], in [4], in assay [5] and in [6] was inactive. The result in [7], in assay [8], in assay [9] and in assay [10] was inactive.

As to `O=C(NO)c1ccccc1`, the outcome in assay [1], in [2], in assay [3], in assay [4], in assay [5] and in assay [6] was inactive. The result in assay [7], in assay [8], in assay [9] and in assay [10] was inactive.

In the case of `O=C(CC(=O)C(F)(F)C(F)(F)C(F)(F)F)c1cccs1`, the outcome in assay [1], in assay [3], in [5], in assay [6], in [7] and in assay [8] was inactive. Besides, the result in assay [10] was inactive. For the same compound, the AC50 in assay [4] was 2.38 µM (active) and 4.67 µM (active); in assay [6], 22.9 µM (active); in assay [9], 26.4 µM (active) and 37.3 µM (active).

On to `CN(C)CCOC(c1ccccc1)c1ccccc1`, for which the outcome in assay [1], in assay [2], in [3], in assay [4], in [5] and in assay [6] was inactive. Further, the outcome in assay [7], in [8], in assay [9] and in assay [10] was inactive.

With `CCOC(=O)CN[C@@H](C(=O)N1CC[C@H]1C(=O)NCc1ccc(/C(N)=N/O)cc1)C1CCCCC1`, the outcome in assay [1], in assay [2], in assay [3], in [4], in assay [5] and in [6] was inactive. In addition, the result in assay [7], in [8], in assay [9] and in [10] was inactive.

For the compound `CN(CCO)S(=O)(=O)C(F)(F)C(F)(F)C(F)(F)C(F)(F)C(F)(F)C(F)(F)C(F)(F)C(F)(F)F`, the outcome in [1], in [3], in assay [4], in [5], in assay [6] and in [7] was inactive. Also, the outcome in assay [8], in [9] and in assay [10] was inactive. Further, the AC50 in assay [8] is 4.94 µM (active).

As to `O=C(O)CCC(F)(F)C(F)(F)C(F)(F)C(F)(F)C(F)(F)F`, the outcome in assay [1], in assay [3], in assay [4], in assay [5], in assay [6] and in assay [7] was inactive. The outcome in [8], in [9] and in [10] was inactive. In assay [8], the AC50 is 5.95 µM (active).

Take `CCCCCc1ccc(O)cc1`: the AC50 in assay [1] was 10.4 µM (active); in assay [2] it was 5.62 µM (active); in [3], 9.12 µM (active); in assay [4] it was 20 µM (active); in [5], 14.8 µM (active); in assay [6], 29.5 µM (active). Further, the AC50 in [7] was 31.4 µM (active); in assay [8], 36.1 µM (active); in [9], 28.4 µM (active); in [10], 31.7 µM (active).

For the compound `O=S(=O)(O)C(F)(F)C(F)(F)C(F)(F)C(F)(F)C(F)(F)C(F)(F)C(F)(F)C(F)(F)C(F)(F)C(F)(F)F`, the outcome in assay [1], in assay [3], in assay [5], in [9] and in assay [10] was inactive. Moreover, the AC50 in assay [4] is 11.9 µM (active) and 5.3 µM (active); in [6], 13.3 µM (active) and 16.5 µM (active); in assay [7] it was 24.7 µM (active) and 768 nM (active); in assay [8], 23.4 µM (active) and 20.3 µM (active); in assay [10] it was 19.4 µM (active).

For `COCN(COC)c1nc(N(COC)COC)nc(N(COC)COC)n1`, the outcome in [1], in assay [2], in assay [3], in assay [4], in [5] and in [6] was inactive. In addition, the result in assay [7], in assay [8], in assay [9] and in assay [10] was inactive.

Turning to `OCC(F)(F)C(F)(F)C(F)(F)C(F)(F)C(F)(F)C(F)(F)C(F)(F)C(F)(F)C(F)(F)C(F)(F)C(F)(F)F`, the outcome in assay [1], in [3], in assay [4], in [5], in [6] and in assay [7] was inactive. Moreover, the outcome in assay [8] and in assay [9] was inactive. The AC50 in assay [10] is 186 nM (active) and 202 nM (active).

For `Oc1ccc(Cc2ccccc2O)cc1`, the result in assay [1], in assay [3], in assay [4], in assay [5], in [6] and in [7] was inactive. In addition, the result in [8], in assay [9] and in [10] was inactive.

Turning to `Oc1c(Cl)cc(Cl)cc1Sc1cc(Cl)cc(Cl)c1O`, the AC50 is 1.96 µM (active) and 2.15 µM (active) in assay [1]; 2.23 µM (active) and 2.57 µM (active) in assay [3]; 1.88 µM (active) and 2.08 µM (active) in [4]; 3.48 µM (active) and 3.57 µM (active) in [5]; 14.2 µM (active) in assay [6]; 35.1 µM (active) and 31.9 µM (active) in assay [7]. In addition, the AC50 was 36.5 µM (active) and 33.4 µM (active) in [8]; 20 µM (active) and 6.67 µM (active) in assay [9]; 35.4 µM (active) and 35.6 µM (active) in [10].
